Records with an inconclusive call do not appear. The source made the active and inactive calls. How the source made its calls: active means hit-call score of the fitted dose curve at least 0.9, where 1 is the maximum; inconclusive means response in the unintended direction; inactive means score below 0.9.
Columns and labels:
[1] = molecular target: human CYP2D6, CYP2D6 (gene 1565) (UniProt P10635); assay: NVS_ADME_hCYP2D6: NovaScreen (NVS) CYP450-related Enzyme Activity (ADME) Assay for human CYP2D6 (AID 2283107)
In short: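 Insect-cell recombinant enzyme + fluorogenic substrate, cell-free; 1 h incubation; fluorescence intensity readout. Acetonitrile = neg. ctrl/baseline. Single-point 10 uM, duplicate; follow-up concentration series.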

[2] = molecular target: human CYP2C9, CYP2C9 (gene 1559) (UniProt P11712); assay: NVS_ADME_hCYP2C9: NovaScreen (NVS) CYP450-related Enzyme Activity (ADME) Assay for human CYP2C9 (AID 2283108)
In short: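 Recombinant human CYP2C9 expressed in SF9 cells, fluorogenic substrate, fluorescence read 0.75 h after dosing. Chemicals first run in duplicate at 10 uM, with actives followed in concentration series; loss of signal versus acetonitrile baseline.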

[3] = molecular target: Cytochrome P450 3A4 (Homo sapiens) (UniProt P08684); assay: NVS_ADME_hCYP3A4: NovaScreen (NVS) CYP450-related Enzyme Activity (ADME) Assay for human CYP3A4 (AID 2283110)
In short: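 Cell-free recombinant enzyme expressed in insect cells; fluorescent substrate turnover read after 0.33 h, acetonitrile as negative control. Primary screen in duplicate at 10 uM, actives then tested in concentration series.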

[4] = molecular target: rat CYP2A2, Cyp2a2 (gene 24895) (UniProt P15149); assay: NVS_ADME_rCYP2A2: NovaScreen (NVS) CYP450-related Enzyme Activity (ADME) Assay for rat CYP2A2 (AID 2283116)
In short: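 Cell-free recombinant rat CYP2A2 activity with fluorogenic substrate, fluorescence read 0.2 h after dosing. Chemicals screened at 10 uM in duplicate, hits then run in concentration-response up to 20 uM; signal loss versus acetonitrile baseline.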

[5] = molecular target: human Acid Phosphatase 1 (ACP1), ACP1 (gene 52) (UniProt P24666); assay: NVS_ENZ_hACP1: NovaScreen (NVS) Enzymatic Assay for human Acid Phosphatase 1 (ACP1) (AID 2283136)
In short: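 Recombinant enzyme expressed in Sf9 cells, tested cell-free; activity read by fluorescence with electrophoretic mobility shift separation of substrate and product, 1.5 h after dosing. Primary screen in duplicate at 25 uM, actives then run in concentration series; loss of signal versus DMSO.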

[6] = molecular target: human Caspase 5 (CASP5), CASP5 (gene 838) (UniProt P51878); assay: NVS_ENZ_hCASP5: NovaScreen (NVS) Enzymatic Assay for human Caspase 5 (CASP5) (AID 2283137)
In short: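 Recombinant E. coli-expressed human caspase 5 in a cell-free enzyme assay; fluorescence intensity read 2 hours after chemical dosing. Single-concentration duplicate screen at 25 uM, then concentration-response up to 50 uM for hits; DMSO negative control.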

[7] = molecular target: human AKT serine/threonine Kinase 2 (AKT2), AKT2 (gene 208) (UniProt P31751); assay: NVS_ENZ_hAKT2: NovaScreen (NVS) Enzymatic Assay for human AKT serine/threonine Kinase 2 (AKT2) (AID 2283141)
In short: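 Cell-free fluorescence/electrophoretic mobility shift readout of recombinant human AKT2 activity, 1 h after chemical dosing. Duplicate primary screen at 25 uM, then singleton concentration-response up to 50 uM; loss of signal versus DMSO baseline.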

Cytochrome P450 3A4 (Homo sapiens), sequence (P08684 whole entry, looked up): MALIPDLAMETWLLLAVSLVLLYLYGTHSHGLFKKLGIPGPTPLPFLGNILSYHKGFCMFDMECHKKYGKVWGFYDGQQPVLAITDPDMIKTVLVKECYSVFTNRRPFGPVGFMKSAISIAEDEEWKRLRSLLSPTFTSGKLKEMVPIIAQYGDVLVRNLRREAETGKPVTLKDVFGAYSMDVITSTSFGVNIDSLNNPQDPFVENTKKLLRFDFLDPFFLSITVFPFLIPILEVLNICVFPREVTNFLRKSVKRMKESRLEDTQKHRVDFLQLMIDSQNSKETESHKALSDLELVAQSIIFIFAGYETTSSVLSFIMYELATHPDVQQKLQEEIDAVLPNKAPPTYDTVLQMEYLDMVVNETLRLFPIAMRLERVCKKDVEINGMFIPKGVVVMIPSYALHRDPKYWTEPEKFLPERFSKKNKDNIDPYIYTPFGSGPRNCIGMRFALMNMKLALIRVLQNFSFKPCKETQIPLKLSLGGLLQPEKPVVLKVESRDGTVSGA
human CYP2D6, CYP2D6 (gene 1565), sequence (P10635 whole entry, looked up): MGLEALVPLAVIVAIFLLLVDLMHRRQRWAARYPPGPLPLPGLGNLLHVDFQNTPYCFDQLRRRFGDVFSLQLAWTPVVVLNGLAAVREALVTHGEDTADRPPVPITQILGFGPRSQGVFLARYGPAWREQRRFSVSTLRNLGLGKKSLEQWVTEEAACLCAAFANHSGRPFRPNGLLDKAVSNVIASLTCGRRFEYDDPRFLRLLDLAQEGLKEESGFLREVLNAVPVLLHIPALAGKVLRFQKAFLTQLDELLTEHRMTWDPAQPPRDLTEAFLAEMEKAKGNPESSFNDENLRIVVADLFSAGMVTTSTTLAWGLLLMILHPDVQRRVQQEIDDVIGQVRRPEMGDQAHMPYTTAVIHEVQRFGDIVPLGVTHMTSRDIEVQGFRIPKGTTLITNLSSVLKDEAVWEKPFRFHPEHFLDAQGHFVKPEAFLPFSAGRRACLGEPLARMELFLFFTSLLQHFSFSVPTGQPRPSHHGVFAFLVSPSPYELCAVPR
human Acid Phosphatase 1 (ACP1), ACP1 (gene 52), sequence (P24666 whole entry, looked up): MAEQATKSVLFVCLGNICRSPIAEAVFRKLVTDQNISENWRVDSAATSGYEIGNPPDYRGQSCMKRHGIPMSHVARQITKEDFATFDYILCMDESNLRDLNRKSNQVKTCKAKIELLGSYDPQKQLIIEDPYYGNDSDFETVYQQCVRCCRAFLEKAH
human Caspase 5 (CASP5), CASP5 (gene 838), sequence (P51878 whole entry, looked up): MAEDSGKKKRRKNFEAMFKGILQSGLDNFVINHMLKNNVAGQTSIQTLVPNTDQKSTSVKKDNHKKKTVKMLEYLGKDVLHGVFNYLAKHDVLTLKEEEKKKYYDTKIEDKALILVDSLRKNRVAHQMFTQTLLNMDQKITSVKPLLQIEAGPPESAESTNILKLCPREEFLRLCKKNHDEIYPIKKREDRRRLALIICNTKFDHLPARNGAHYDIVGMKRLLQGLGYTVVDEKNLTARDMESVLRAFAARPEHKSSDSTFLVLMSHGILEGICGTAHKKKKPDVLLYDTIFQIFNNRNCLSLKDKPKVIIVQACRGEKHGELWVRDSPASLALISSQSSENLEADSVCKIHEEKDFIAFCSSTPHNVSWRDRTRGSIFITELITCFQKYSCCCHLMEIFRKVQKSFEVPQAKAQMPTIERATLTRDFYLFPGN
rat CYP2A2, Cyp2a2 (gene 24895), sequence (P15149 whole entry, looked up): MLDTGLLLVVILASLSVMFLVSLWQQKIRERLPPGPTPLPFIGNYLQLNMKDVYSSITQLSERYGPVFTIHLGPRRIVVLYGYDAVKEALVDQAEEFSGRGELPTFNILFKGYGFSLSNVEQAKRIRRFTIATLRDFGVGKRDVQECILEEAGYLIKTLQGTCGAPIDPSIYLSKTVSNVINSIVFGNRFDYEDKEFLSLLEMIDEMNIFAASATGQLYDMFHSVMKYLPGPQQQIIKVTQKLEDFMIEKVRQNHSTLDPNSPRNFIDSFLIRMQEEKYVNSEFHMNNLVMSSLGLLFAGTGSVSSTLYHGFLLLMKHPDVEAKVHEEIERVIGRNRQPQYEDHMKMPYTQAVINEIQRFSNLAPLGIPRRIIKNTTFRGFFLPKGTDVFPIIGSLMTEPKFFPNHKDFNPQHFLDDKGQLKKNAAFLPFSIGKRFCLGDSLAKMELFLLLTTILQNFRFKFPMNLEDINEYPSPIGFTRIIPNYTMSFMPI
human AKT serine/threonine Kinase 2 (AKT2), AKT2 (gene 208), sequence (P31751 whole entry, looked up): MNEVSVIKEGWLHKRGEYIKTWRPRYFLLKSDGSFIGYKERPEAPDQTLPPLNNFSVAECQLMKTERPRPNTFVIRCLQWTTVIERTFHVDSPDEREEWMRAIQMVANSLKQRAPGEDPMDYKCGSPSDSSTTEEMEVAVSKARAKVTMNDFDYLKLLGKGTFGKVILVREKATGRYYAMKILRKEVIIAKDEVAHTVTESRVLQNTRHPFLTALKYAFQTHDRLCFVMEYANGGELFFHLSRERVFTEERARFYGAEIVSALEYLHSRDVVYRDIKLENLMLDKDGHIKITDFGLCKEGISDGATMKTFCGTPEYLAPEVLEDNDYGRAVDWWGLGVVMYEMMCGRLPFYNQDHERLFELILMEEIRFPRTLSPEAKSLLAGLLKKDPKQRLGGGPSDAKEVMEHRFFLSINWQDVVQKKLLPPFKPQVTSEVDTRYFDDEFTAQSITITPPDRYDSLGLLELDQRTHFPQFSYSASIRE
human CYP2C9, CYP2C9 (gene 1559), sequence (P11712 whole entry, looked up): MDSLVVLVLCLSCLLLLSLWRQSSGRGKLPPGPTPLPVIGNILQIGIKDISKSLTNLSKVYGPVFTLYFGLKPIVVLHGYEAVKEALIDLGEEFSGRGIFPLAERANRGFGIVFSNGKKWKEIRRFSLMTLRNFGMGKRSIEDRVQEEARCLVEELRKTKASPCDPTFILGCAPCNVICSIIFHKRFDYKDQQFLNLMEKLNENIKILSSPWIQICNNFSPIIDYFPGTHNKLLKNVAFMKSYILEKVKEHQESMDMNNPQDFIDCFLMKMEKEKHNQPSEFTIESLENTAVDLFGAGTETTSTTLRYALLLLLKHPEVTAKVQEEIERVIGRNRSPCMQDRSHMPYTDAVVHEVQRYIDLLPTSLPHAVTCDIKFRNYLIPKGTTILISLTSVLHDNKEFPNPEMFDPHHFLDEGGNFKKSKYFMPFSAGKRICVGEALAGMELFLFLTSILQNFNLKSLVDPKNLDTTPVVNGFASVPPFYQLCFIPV

SMILES: c1cc[nH]c1
- outcome [1]: inactive

SMILES: CCCCCCCCCCCCCCCCCC[N+](C)(C)Cc1ccccc1
- AC50 [1]: 0.425 µM (active)

SMILES: CC1=NN(c2ccccc2)C(=O)C1
- AC50 [2]: 3.06 µM (active)

SMILES: CC(C)C=O
- AC50 [3]: 5 µM (active)

SMILES: CCCCC(CC)C(=O)OCCOCCOCCOCCOC(=O)C(CC)CCCC (stereo unspecified)
- outcome [3]: inactive

SMILES: NC(=NCCCCCCN=C(N)/N=C(\N)Nc1ccc(Cl)cc1)/N=C(\N)Nc1ccc(Cl)cc1
- AC50 [4]: 2.84 µM (active)

SMILES: CCCCC(CC)C(=O)O (stereo unspecified)
- outcome [5]: inactive

SMILES: CCCCCCCCCCCCOS(=O)(=O)O
- outcome [5]: inactive
- AC50 [6]: 25 µM (active)
- AC50 [7]: 32.9 µM (active)

SMILES: Cc1[nH]nc2c1N=C(c1ccccc1Cl)c1cc([N+](=O)[O-])ccc1N2
- outcome [6]: inactive

Reference: PubChem BioAssay (EPA / NIEHS)
